Measurements taken from PubChem BioAssay AID1159580 (chemical genetic matrix, 2015).
Values joined by “and” are separate entries in the source; they are usually repeats but may differ in a detail not shown here. Identical values can stand only once. The campaign covered roughly 5,500 compounds. About 2,000 (36%) were called active. Inconclusive results (about 18%) are left out. Cut-off read from the data, not from the text of the source: active = normalized growth mostly below about 0.91 (no sharp cut-off); inconclusive = no clear call, values can overlap the other calls; inactive = mostly above about 0.92. This is one part of the list.

Assay: chemical genetic growth profiling, strain panel (AID 1159580);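 note: tested at 20 µM; growth read once vehicle control cultures reached saturation at 30 °C; 1 = growth at the plate median or of vehicle wells; lower values mean less growth of the strain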
Conditions: S. cerevisiae deletion strains, growth OD

Measured: normalized growth

CC(C)CCCC(C)[C@H]1CCC2C3CC=C4C[C@@H](O)CC[C@]4(C)C3CC[C@@]21C (some centres undefined)
inactive: locus YAL021C, strain ccr4, stronger effect = lower value 0.974 | locus YAL026C, strain drs2, stronger effect = lower value 0.96 | locus YAL030W, strain snc1, stronger effect = lower value 0.979 | locus YBL061C, strain skt5, stronger effect = lower value 0.99 | locus YBR009C, strain hhf1, stronger effect = lower value 0.986 | locus YBR021W, strain FUR4, stronger effect = lower value 1.01 | locus YBR023C, strain chs3, stronger effect = lower value 0.989 | locus YBR171W, strain sec66, stronger effect = lower value 0.987 | locus YBR229C, strain ROT2, stronger effect = lower value 1.01 | locus YBR231C, strain swc5, stronger effect = lower value 0.989 | locus YBR279W, strain paf1, stronger effect = lower value 0.951 | locus YCL011C, strain gbp2, stronger effect = lower value 0.972 | locus YCL016C, strain dcc1, stronger effect = lower value 0.994 | locus YCL029C, strain bik1, stronger effect = lower value 0.979 | locus YCL061C, strain MRC1, stronger effect = lower value 0.985 | locus YCL069W, strain vba3, stronger effect = lower value 0.964 | locus YCR088W, strain abp1, stronger effect = lower value 0.992 | locus YDL005C, strain med2, stronger effect = lower value 0.976 | locus YDL035C, strain GPR1, stronger effect = lower value 1.03 | locus YDL040C, strain nat1, stronger effect = lower value 0.986 | locus YDL074C, strain BRE1, stronger effect = lower value 1.03 | locus YDL101C, strain DUN1, stronger effect = lower value 1.01 | locus YDL134C, strain PPH21, stronger effect = lower value 1.03 | locus YDL185W, strain tfp1, stronger effect = lower value 0.994 | locus YDL192W, strain arf1, stronger effect = lower value 0.992 | locus YDR001C, strain nth1, stronger effect = lower value 0.981 | locus YDR069C, strain doa4, stronger effect = lower value 0.966 | locus YDR101C, strain arx1, stronger effect = lower value 0.962 | locus YDR137W, strain rgp1, stronger effect = lower value 0.916 | locus YDR159W, strain sac3, stronger effect = lower value 0.963 | locus YDR162C, strain NBP2, stronger effect = lower value 1 | locus YDR195W, strain ref2 0.957 | locus YDR297W, strain sur2, stronger effect = lower value 0.985 | locus YDR318W, strain mcm21, stronger effect = lower value 1.01 | locus YDR334W, strain swr1, stronger effect = lower value 0.964 | locus YDR335W, strain msn5, stronger effect = lower value 0.996 | locus YDR388W, stronger effect = lower value 0.988 | locus YDR392W, strain spt3, stronger effect = lower value 0.935 | locus YDR502C, strain sam2, stronger effect = lower value 0.974 | locus YEL003W, strain gim4, stronger effect = lower value 0.982 | locus YEL037C, strain rad23, stronger effect = lower value 0.953 | locus YEL061C, strain CIN8 (second series), stronger effect = lower value 0.965 | locus YEL061C, strain CIN8, stronger effect = lower value 1.01 | locus YER015W, strain faa2, stronger effect = lower value 0.995 | locus YER016W, strain bim1, stronger effect = lower value 0.987 | locus YER110C, stronger effect = lower value 0.991 | locus YER111C, strain swi4, stronger effect = lower value 0.985 | locus YER155C, strain BEM2 (second series), stronger effect = lower value 0.984 | locus YER155C, strain BEM2, stronger effect = lower value 1.01 | locus YER167W, strain BCK2, stronger effect = lower value 1 | locus YFR010W, strain ubp6, stronger effect = lower value 0.961 | locus YGL078C, strain dbp3, stronger effect = lower value 0.996 | locus YGL086W, strain mad1, stronger effect = lower value 0.991 | locus YGL167C, strain pmr1, stronger effect = lower value 0.99 | locus YGL173C, strain kem1, stronger effect = lower value 0.984 | locus YGL227W, strain vid30, stronger effect = lower value 0.99 | locus YGL240W, strain doc1, stronger effect = lower value 0.986 | locus YGL248W, strain PDE1, stronger effect = lower value 1.03 | locus YGL253W, strain hxk2, stronger effect = lower value 0.976 | locus YGR078C, strain PAC10, stronger effect = lower value 1.01 | locus YGR135W, strain pre9, stronger effect = lower value 1 | locus YGR252W, strain gcn5, stronger effect = lower value 0.978 | locus YHR013C, strain ard1, stronger effect = lower value 0.96 | locus YHR027C, strain rpn1, stronger effect = lower value 0.997 | locus YHR030C, strain SLT2, stronger effect = lower value 1.01 and 1.02 | locus YHR079C, strain IRE1 (second series), stronger effect = lower value 0.997 | locus YHR079C, strain IRE1, stronger effect = lower value 1.01 | locus YHR094C, strain hxt1, stronger effect = lower value 0.988 | locus YHR129C, strain ARP1, stronger effect = lower value 0.999 | locus YHR142W, strain chs7, stronger effect = lower value 0.956 | locus YHR200W, strain rpn10, stronger effect = lower value 0.995 | locus YIL066C, strain RNR3, stronger effect = lower value 1.01 | locus YIL073C, strain SPO22, stronger effect = lower value 1 | locus YIL125W, strain kgd1, stronger effect = lower value 0.99 | locus YIR030C, strain dcg1, stronger effect = lower value 0.987 | locus YJL092W, strain hpr5, stronger effect = lower value 0.992 | locus YJL095W, strain BCK1 (second series), stronger effect = lower value 0.987 | locus YJL095W, strain BCK1, stronger effect = lower value 1.04 and 1.01 | locus YJL115W, strain asf1, stronger effect = lower value 0.981 | locus YJL129C, strain trk1, stronger effect = lower value 0.968 | locus YJL134W, strain LCB3, stronger effect = lower value 1.01 | locus YJL154C, strain vps35, stronger effect = lower value 0.981 | locus YJL164C, strain tpk1, stronger effect = lower value 0.985 | locus YJL166W, strain qcr8, stronger effect = lower value 0.985 | locus YJL168C, strain set2, stronger effect = lower value 1 | locus YJL187C, strain SWE1 (second series), stronger effect = lower value 1.01 | locus YJL187C, strain SWE1, stronger effect = lower value 0.974 | locus YJR043C, strain POL32, stronger effect = lower value 1.01 | locus YJR066W, strain TOR1, stronger effect = lower value 0.987
